Results on 21 compounds are retold here after PubChem BioAssay AID686999 (Broad Institute, 2013).

Potency and affinity values are given separately. Records with an inconclusive call do not appear. Where a call stands in place of a potency, no number is given. The source made the active and inactive calls.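 Rule for the calls: active = active in every separate test run, each with half-maximal potency at or under twice its top valid dose; inconclusive = the separate test runs give conflicting calls; inactive = inactive in every test run, including signal rising instead.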

The test in a line: Cryptococcus growth inhibition by alamar blue – cell lysis, cherry-picks, replicate tests, mechanism study for C. neoformans antifungal project, dose response (AID 686999). Particulars: 72 h; series mostly up to 35 µM. (Alamar Blue is a resazurin reagent that responds to reducing activity.)
For the compound `S=C(Nc1ccc(Cl)cc1Cl)Nc1ccccc1Oc1ccccc1`, the outcome was inactive.

`COc1ccc(NC(=S)NCc2ccc(Cl)cc2)c(OC)c1`: the call was inactive.

As for `O=C(NC(=S)Nc1ccccc1N1CCCC1)c1ccccc1[N+](=O)[O-]`, the outcome was inactive.

In the case of `COc1ccccc1CNC(=S)NCc1ccc(Cl)cc1`, the result was inactive.

For the compound `O=C(NC(=S)Nc1cc(Cl)ccc1N1CCOCC1)c1ccccc1[N+](=O)[O-]`, the compound was classed as inactive.

For `O=C(NC(=S)Nc1ccccc1N1CCOCC1)c1cccc([N+](=O)[O-])c1`, the call was inactive.

As to `COc1ccccc1NC(=S)NCc1ccc(Cl)cc1`, the call was inactive.

In the case of `COC(=O)C1=C(C)N(Cc2ccc(F)cc2)C(=S)NC1c1cccc(Cl)c1` (stereo unspecified), the compound was called inactive.

For `O=C(NC(=S)NCC1COc2ccccc2O1)c1ccc(Cl)cc1` (stereo unspecified), the compound was called inactive.

For `Cc1ccc(C)c(NC(=O)C2(C)CCCN2C(=O)C(C)C)c1` (stereo unspecified), the compound was called inactive.

For `O=C(NC(=S)Nc1cccc(F)c1)c1cccc([N+](=O)[O-])c1`, the result was inactive.

For `COc1ccc(CNC(=S)NCc2ccc(OC(C)C)cc2)cc1`, the compound was called inactive.

For `CCc1nc(N2CCCCC2C)c2oc3ccccc3c2n1` (stereo unspecified), the call was inactive.

On to `CCc1ccc(C(=O)NC(=S)NCc2cccnc2)cc1`, for which the outcome was inactive.

With `COC(=O)C1=C(C)N(Cc2ccccc2)C(=S)N[C@H]1c1cccc(F)c1`, the outcome was inactive.

`CCCCNC(=S)N/N=C/c1ccc(C#N)cc1`: the compound was classed as inactive.

Turning to `CC(C)CC1(C)N=C(c2ccccc2)C(=S)N1` (stereo unspecified), the call was inactive.

For `COC(=O)C1=C(C)N(CC(C)C)C(=S)NC1c1ccc(F)cc1` (stereo unspecified), the call was inactive.

Take `COc1cccc(NC(=S)N2CCC(Cc3ccccc3)CC2)c1`: the compound was classed as inactive.

`S=C(NCc1ccccc1)NCC1COc2ccccc2O1` (stereo unspecified): the compound was called inactive.

For `CCc1ccc(C(C)NC(=S)NCc2ccc(F)cc2)cc1` (stereo unspecified), the outcome was inactive.
